Each structure is given as a SMILES string. Inconclusive results are not listed. A call without a number means that no potency is given here. The source made the active and inactive calls. The call rests on the fitted dose curve.

This test can be described thus: p53 small molecule agonists, cell-based qHTS assay with human liver microsomes: qHTS cell viability counter screen (AID 1963579). Further: nearly all actives have a fitted effect of over 45% in size. Conditions: p53RE-bla HCT-116 viability, ATP luminescence, 16 h, HLM; series mostly up to 66 µM. The text has this: National Center for Advancing Translational Sciences [NCATS]
Division of Preclinical Innovation [DPI]
U.S. Environmental Protection Agency [EPA]
National Institutes of Environmental Health Sciences [NIEHS]
National Toxicology Program [NTP]
U.S. Food and Drug Administration [FDA]
p53, a tumor suppressor protein, is activated following cellular insult, including DNA damage and other cellular stresses. The activation of p53 regulates cell fate by inducing DNA repair, cell cycle arrest, apoptosis, or cellular senescence. The activation of p53, therefore, is a good indicator of DNA damage and other cellular stresses. […] The activation of the reporter gene under culture conditions can be detected by fluorescence intensity. This cell line was used to screen the Tox21 10K compound library in the condition of presence of human liver microsomes and to identify agonists that activate the p53 signaling pathway after in vitro metabolic activation (Ooka et al., Archive of Toxicology 96:1975-1987, 2022).
Tox21 Assay Protocol Summary:
The p53RE-bla cells were dispensed at 4,000cells/3ul/well in 1536-well black-clear bottom plates. After the assay plates were incubated at 37 C, 5% CO2 incubator for 5 hours, 23 nL of compounds dissolved in DMSO, positive controls or DMSO only was transferred to the assay plate. Following compound addition, 3 uL of human liver microsomes (XenoTech, Kansas City, KS) at final concentration of 0.5 mg/mL and 1uL of B-Nicotinamide adenine dinucleotide 2'-phosphate (NADPH) at final concentration of 0.5 mg/mL were transferred to the assay plate. The plates were incubated at 37 C for 16 hours. 1 uL of LiveBLAzer detection mixture was added to each well and the plates were incubated at room temperature in the dark for 2 h. Fluorescence intensity at 460 and 530 nm emission and 405 nm excitation were measured by an Envision plate reader. For cell viability readout that measures cytotoxicity, 4 ul/well of CellTiter-Glo reagent was added into the assay plates using a Flying Reagent Dispenser. After 30 min incubation at room temperature, the luminescence intensity in the plates was measured using a ViewLux plate reader.
Consider `Cc1ccc2c(C)cccc2c1`, for which the Potency entry is “inactive”.

In the case of `C=C(C)[C@@H]1CC=C(C=O)CC1`, the Potency entry was “inactive”. The same measure for `c1ccc(-c2cccc(-c3ccccc3)c2)cc1`: “inactive”; for `c1ccc(N2CCNCC2)cc1`: “inactive”. The same measure for `c1ccc(OP(Oc2ccccc2)Oc2ccccc2)cc1`: “inactive”. The same measure for `CCN`: “inactive”.

Regarding `[O-][Cl+2]([O-])O`, the Potency entry is “inactive”. As to `c1ccc(CN2CCNCC2)cc1`, the Potency result is “inactive”. `O=C(CCN1CC1)OCC(CO)(COC(=O)CCN1CC1)COC(=O)CCN1CC1`: the Potency result was “inactive”. The same measure for `Cc1cccc(C)c1N`: “inactive”; for `C=CCc1ccccc1O`: “inactive”. `O=C/C=C/c1ccccc1`: the Potency result was “inactive”.

For `CC(C)(C)c1ccccc1O`, the Potency entry is “inactive”.

Turning to `CCOc1ccc(N)cc1`, the Potency entry was “inactive”. The same measure for `O=C(CCl)c1ccccc1`: “inactive”; for `C[C@H]1CCCC(=O)CCC/C=C/c2cc(O)cc(O)c2C(=O)O1`: “inactive”. With `O=S(=O)(c1ccc(O)cc1)c1ccc(O)cc1` the entry was “inactive”; with `CCCCC(CC)C(=O)Cl` (stereo not given), “inactive”. The same measure for `C=C1CC[C@@]2(O)[C@H]3Cc4ccc(O)c5c4[C@@]2(CCN3CC2CC2)[C@H]1O5`: “inactive”; for `CON(C)C(=O)Nc1ccc(Cl)c(Cl)c1`: “inactive”; for `Cc1cccc([N+](=O)[O-])c1`: “inactive”. With `C=CCN1C[C@H](C)N([C@H](c2ccc(C(=O)N(CC)CC)cc2)c2cccc(OC)c2)C[C@H]1C`, the Potency result is “inactive”. With `O=NN1CCOCC1` the entry was “inactive”; with `CCN(CC)c1ccccc1`, “inactive”. The same measure for `CN(C)CCO`: “inactive”; for `CC1(C)[C@H](C(=O)O[C@H](C#N)c2cccc(Oc3ccccc3)c2)[C@@H]1C=C(Br)Br`: “inactive”. Consider `COC(C)(C)CCCC(C)C/C=C/C(C)=C/C(=O)OC(C)C` (stereo not given), for which the Potency result is “inactive”.

As for `C=COCCCl`, the Potency result was “inactive”. The same measure for `OCCSSCCO`: “inactive”; for `CCCOC(=O)c1ccccc1C(=O)OCCC`: “inactive”; for `COCC(=O)N(c1c(C)cccc1C)C(C)C(=O)OC` (stereo not given): “inactive”. As for `c1ccc2c(c1)oc1ccccc12`, the Potency result is “inactive”.

Regarding `ClC1=C(Cl)[C@]2(Cl)[C@@H]3[C@@H](Cl)[C@@H](Cl)C[C@@H]3[C@@]1(Cl)C2(Cl)Cl`, the Potency result was “inactive”. With `CCCCOC(=O)COC(=O)c1ccccc1C(=O)OCCCC` the entry was “inactive”; with `CC1OC(C)OC(C)O1` (stereo not given), “inactive”; with `CCCCOCCOP(=O)(OCCOCCCC)OCCOCCCC`, “inactive”. The same measure for `C=CC1CC=CCC1` (stereo not given): “inactive”. With `Cc1[nH]c(=O)n(C(C)(C)C)c(=O)c1Cl` the entry was “inactive”; with `C[C@H]1O[C@H](OC2[C@@H](O)[C@@H](O)C(O)[C@H](O)[C@H]2O)[C@@H](N)C[C@@H]1N=C(N)C(=O)O` (stereo not given in full), “inactive”. In the case of `NC1(c2ccccc2)CCCCC1`, the Potency entry was “inactive”.
